The structures appear in SMILES notation. Results filed as inconclusive are left out. Calls of active or inactive are those of the source. Calls follow the shape of the dose curve; as a rule, active = well fitted inhibition curve with a large enough effect; inconclusive = small, poorly fitted or top-dose-only effect; inactive = no such curve, though single readings can be large or run the other way.
Potency is read from the fitted curve at half-maximal effect.

This test is described as follows: Acumen qHTS Assay for Inhibitors of the mTORC1 Signaling Pathway in MEF (Tsc2-/-, p53-/-) Cells: Hit Validation.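 Also: phospho-rpS6 Ser235/236 immunofluorescence normalized to propidium iodide cell count; nearly all actives have a fitted effect of over 65% in size.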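 As to activity change, negative = inhibition: cells exposed to compound for 24 hours; plate controls were DMSO for no effect and 7.5 nM rapamycin control for full effect.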 As to conditions: Acumen imaging; activity change, negative = inhibition: at 37.3 µM (top of the series). (qHTS replaces the single test concentration by a dilution series.)
As to `Cc1ccc(-c2nnc(C3CCN(S(=O)(=O)c4ccc(C)c(C)c4)CC3)o2)cc1`, the activity change, negative = inhibition was -7.22%.
On to `COc1ccc(NC(=O)CSc2nc3ccccc3nc2N2CCC(C)CC2)cc1`, for which the activity change, negative = inhibition was 6.7%.
In the case of `COc1ccc(OCC(=O)Nc2ccc3nn(-c4ccc(OC)cc4)nc3c2)cc1`, the activity change, negative = inhibition stood at 11.1%.
As for `CCC(C)NC(=O)c1sc2nc(C)c(C(=O)Nc3ccc(C)cc3C)c(-c3ccc(Cl)cc3)c2c1N` (stereo not drawn), the activity change, negative = inhibition was -10.2%.
With `Cc1ccc(C(=O)Nc2c(C(=O)NCc3ccc(Cl)cc3)sc3nc(C)cc(C)c23)cc1`, the activity change, negative = inhibition is -89.8%.
For the molecule `CC(=O)Nc1ccc(NC(=O)c2nc(S(=O)(=O)Cc3ccc(F)cc3)ncc2Cl)cc1`, the Potency is 2.61 µM (active).
For `CCOC(=O)c1ccc(-c2ccc(/C=C(\C#N)c3nc4ccc(C)cc4[nH]3)o2)cc1`, the Potency is 4.14 µM (active).
Regarding `COc1ccc(CNC(=O)c2cccc(N3CCCS3(=O)=O)c2)cc1OC`, the Potency was 5.21 µM (active).
On to `COc1ccc(OC)c(C(=O)CC2(O)C(=O)N(Cc3ccccc3C)c3ccccc32)c1` (stereo not drawn), for which the Potency is 2.61 µM (active).
With `CCOc1ccc(CCNCc2c(C(=O)O)n(Cc3ccc(C)cc3)c3cc(OC)ccc23)cc1`, the activity change, negative = inhibition was -26.5%.
As to `COc1ccc(S(=O)(=O)N(Cc2nc(-c3cccc(C)c3)no2)C2CCCCC2)cc1`, the activity change, negative = inhibition was -16.2%.
Same read-out and setting: the same measure for `COc1ccc(OCC(=O)NCc2ccc3c(c2)CCN3C(=O)c2cccc(C)c2)cc1`: -87.8%.
With `Cc1nn(C(C)C(=O)NC2CCCCC2)c(=O)c2c1sc1ccccc12` (stereo not drawn), the activity change, negative = inhibition is -2.94%.
For `COc1ccc(CCCc2nnc(SCC(=O)Nc3ccc(OC)cc3)o2)cc1`, the activity change, negative = inhibition is 14%.
On to `COc1ccc(CC(=O)Nc2sc3c(c2C(=O)Nc2cccc(C)c2)CCCCC3)cc1`, for which the Potency was 4.14 µM (active).
With `Cc1ccc(C)c(S(=O)(=O)NCC(c2ccco2)S(=O)(=O)c2ccc(F)cc2)c1` (stereo not drawn), the activity change, negative = inhibition was -16.2%.
As for `CCC1=Nc2cc(C(=O)NC3CCC(C)CC3)ccc2Sc2ccc(C)cc21` (stereo not drawn), the Potency is 1.47 µM (active).
As to `Cc1cc(C)c(NC(=O)c2sc3nc(C)cc(C)c3c2NC(=O)c2ccccc2)c(C)c1`, the activity change, negative = inhibition was -8.54%.
Same read-out and setting: the same measure for `Cc1ccc(C(=O)CC2(O)C(=O)N(Cc3ccccc3)c3ccccc32)c(C)c1` (stereo not drawn): -24%.
Take `Cc1ccc(CN2C(=O)C(O)(CC(=O)c3ccc(C)cc3)c3ccccc32)cc1` (stereo not drawn): the Potency was 4.65 µM (active).
As to `Cc1ccc(CN(Cc2cccn2-c2nnc(N3CCCC3=O)s2)C(=O)Nc2ccccc2C(F)(F)F)cc1`, the activity change, negative = inhibition is -12.7%.
As for `CCC(C)n1c(SCc2c(F)cccc2Cl)nc2ccsc2c1=O` (stereo not drawn), the activity change, negative = inhibition was -45.2%.
Regarding `CC(C)Cc1ccc(S(=O)(=O)N2CCC(c3ccncc3)CC2)cc1`, the Potency is 4.65 µM (active).
For `CN1CCN(C(CNC(=O)C(=O)Nc2cccc(Cl)c2)c2ccc3c(c2)OCO3)CC1` (stereo not drawn), the activity change, negative = inhibition is -4.53%.
Consider `CCc1ccc(-c2nc(CSCC(=O)NCc3ccc(C)cc3)c(C)o2)cc1`, for which the activity change, negative = inhibition is 4.67%.
With `O=C(CCOc1ccccc1)N(Cc1cccnc1)c1nc2c(F)cccc2s1`, the Potency is 11.7 µM (active).
Take `CCOC(=O)C1CCN(C(=O)CSc2c3c(nc4ccc(Cl)cc24)CCCC3)CC1`: the activity change, negative = inhibition is -5.08%.
`COc1ccc(C(=O)c2sc(Nc3ccccc3)nc2N)cc1`: the activity change, negative = inhibition was -4.73%.
In the case of `O=C(Cn1c(=O)c2ccccc2n(CC(=O)Nc2ccc(Cl)cc2)c1=O)NCCc1ccccc1`, the activity change, negative = inhibition worked out at 0.576%.
In the case of `COc1ccc(N2CCN(C(=O)C(C)n3nc(C)c4sc5ccccc5c4c3=O)CC2)cc1` (stereo not drawn), the activity change, negative = inhibition was determined as 1.14%.
As for `COC(=O)c1ccc(Nc2nnc(-c3ccc(C)c(S(=O)(=O)N4CCN(C)CC4)c3)c3ccccc23)cc1`, the activity change, negative = inhibition is -21.5%.
For the molecule `CCCCN(C)C(=O)CSc1c2c(nc3ccc(Cl)cc13)CCCC2`, the activity change, negative = inhibition was -13.3%.
Consider `COc1cc(C(=O)N(CCCN(C)C)c2nc3c(OC)cccc3s2)cc(OC)c1OC`, for which the activity change, negative = inhibition came to 19.6%.
As for `Cc1ccc(NC(=O)COc2ccc(-c3nn(C)c(=O)c4ccccc34)cc2)c(C)c1`, the activity change, negative = inhibition is -44.6%.
`CCN(CC)CCOC(=O)c1ccc(NC(=O)c2nn(-c3ccc(C)cc3)c(=O)c3c2c2ccccc2n3C)cc1`: the Potency was 4.14 µM (active).
On to `COc1ccc(-c2nc(CCNC(=O)c3c(F)cccc3Cl)cs2)cc1`, for which the activity change, negative = inhibition was -0.104%.
On to `Cc1ccc(-c2nnn(CC(=O)N(CC(=O)NCCC(C)C)c3ccc(F)cc3)n2)cc1`, for which the activity change, negative = inhibition was found to be 20.3%.
The same measure, in the same setting: the same measure for `Cc1ccc(-n2ncc(C(=O)NCCCN3CCc4ccccc4C3)c2C2CCN(C(=O)OC(C)(C)C)CC2)c(C)c1`: -11.4%.

The record behind these values is PubChem BioAssay AID651784 (National Center for Advancing Translational Sciences (NCATS), 2012).
